# Measurements: ChEMBL document CHEMBL4513216, “Probing the Open Global Health Chemical Diversity Library for Multistage-Active Starting Points for Next-Generation Antimalarials” (ACS Infect Dis, 2020)
# Hit rate of the full screen: of about 69,000 compounds, about 8,600 (12%) showed an effect of 50% or more. Shown is part of a subset that was picked to be rich in strong results.
# Test system: Plasmodium berghei
# Experiment: Screen against P. berghei liver stage (PbLuc), transformed with Luciferase, at 10uM
# Assay type: functional, HepG2
# Conditions: tested at 10 uM
row,SMILES,INHIBITION [%]
1,COc1cccc(CN2CCC3(CC2)CCN(C(=O)[C@@H]2CCCO2)C3)c1,-47.9
2,CC(C)n1ccnc1CN1CCCN(C(=O)CC2CCCO2)CC1 (stereo not given),-32
3,CCC(CC)C(=O)N1CCN(Cc2cc(=O)c3ccccc3[nH]2)CC1,33.4
4,Cc1cc(C(F)(F)F)c2c(C3CCCN(C(=O)C4CC4)C3)noc2n1 (stereo not given),26.8
5,CCn1ncc(CN2C[C@@H]3CCCN3C[C@@H]2CCSC)c1C,46
6,Cc1nc(CN2CCCC(N(C)Cc3nc(C)c(C)o3)C2)no1 (stereo not given),-31.8
7,CC(C)C1=NOC2(CCN(Cc3c[nH]c4ccccc34)CC2)C1,75.6
8,Cc1nn(C)c(C)c1S(=O)(=O)N(C)Cc1nn(C)c(Cl)c1Cl,54.5
9,Cc1noc([C@H]2C[C@H]3OCC[C@H]3N(S(C)(=O)=O)C2)n1,-31.3
10,O=C(C1CCC2(CCN(c3nncs3)CC2)C1)N1CCCC1 (stereo not given),-16.9
11,c1coc(CN2CCC3(CC2)COC(COCC2CCOCC2)C3)c1 (stereo not given),6.27
12,CNS(=O)(=O)c1ccc(C)c(C(=O)NCCNc2ncccn2)c1,-7.81
13,Cn1nc(C(=O)N2CCOCC2)c2c1CN(CC1CCC1)C2,53
14,CN(C)CCN1CCO[C@@H]2CCN(C(=O)c3cccn3C)CC[C@H]21,-16.2
15,Cc1ccc(C2(CN(C)Cc3sccc3C)CCNCC2)nc1,6.66
16,CN1CCC(CNC(=O)c2ccc3cccc(Cl)c3n2)C1 (stereo not given),9.4
17,Cn1nc(C2CCN(C(=O)Cc3ccsc3)CC2)c2cccnc21,28
18,O=C1Nc2ccccc2CC12CCCN2Cc1ccccn1 (stereo not given),27.5
19,CC(C)C(=O)N1CCCC([C@@H]2C[C@H](C(F)F)n3ncnc3N2)C1 (stereo not given in full),5.295
20,COc1ccc(N(C(=O)c2cnc(C)cn2)C(C)C)cc1F,62.4
21,CCNC(=O)Nc1ccc(N2CCC(OC)CC2)c(C(F)(F)F)c1,89.6
22,CN(CC(F)(F)F)C(=O)c1ccc(F)c(NS(C)(=O)=O)c1,-43.5
23,O=C(NCc1ccco1)[C@@H]1CCO[C@@H]2CCN(c3ncccn3)C[C@@H]21,36.9
24,COc1ccccc1-c1ncc(CN2CCC3(CCNCC3)CC2)cn1,25
25,c1csc(C(CNCc2cccc3c2OCO3)N2CCOCC2)c1 (stereo not given),61.9
26,Cc1noc(C)c1CN(Cc1ccccc1)C(C)CN1CCOCC1 (stereo not given),37.4
27,O=C1C[C@@H]2CC[C@H](CN1)N2C(=O)CCc1ccsc1,36.7

row,SMILES,INHIBITION [%]
1,CCC(NC(=O)c1cc(CC(C)C)nn1C)c1cc(C)ccn1 (stereo not given),-1.15
2,Cc1ccc2c(c1)CN(C(=O)c1cccs1)C(CN(C)C)CO2 (stereo not given),-10.5
3,CN(C)CCOCc1nnc2n1CCN(Cc1cccs1)CC2,-35
4,CCNc1nc(-c2cccnc2)c(-c2ccnc(NS(C)(=O)=O)n2)s1,47.1
5,O=c1[nH]c(NCCCO)nc2c1C1(CCCC1)Cc1ccccc1-2,64
6,c1csc(CN2Cc3nccn3CC(Cn3cncn3)C2)n1 (stereo not given),28.5
7,CNC(=O)CC1CC2(CCN(Cc3nccs3)CC2)c2ccccc21 (stereo not given),-0.113
8,COc1ccccc1OC1CCN(Cc2cccnc2)CC1,5.91
9,CC(C)CC(CNC(=O)NCc1cc[nH]n1)N1CCOCC1 (stereo not given),52
10,CN1CCN(C(=O)c2ccc3c(c2)[nH]c(=O)n3C2CCCC2)CC1,58.2
11,CCc1nc(CN2CCCC(NCc3nc4ccccc4o3)C2)no1 (stereo not given),-21.7
12,CCC(CO)N(Cc1ccsc1)CC1CC1 (stereo not given),50.7
13,CC(NC(=O)C1=NN(C)C(=O)CC1)c1cccc(Cl)c1 (stereo not given),24.3
14,CC(=O)N1CCC(c2noc(C3CCC(=O)N3)n2)CC1 (stereo not given),18.4
15,O=C1CC2(CCN(Cc3ccco3)C2)CN1c1ccc2c(c1)OCO2 (stereo not given),78.8
16,Cc1cccnc1C(=O)N1C[C@@H]2CC[C@H](Oc3cccc(F)c3)[C@@H]2C1,20.8
17,CC(C)N1CCC(C(=O)N2CCC(C(O)c3nccn3C)CC2)CC1 (stereo not given),9.41
18,CCc1oc(C(=O)NC(C)c2ncn[nH]2)cc1CN1CCCC1 (stereo not given),7.24
19,NC(=O)c1ccnc(N2CCN(Cc3ccc(F)cc3Cl)CC2)c1,83.2
20,Cc1nc2[nH]cnc(NCCN3CCCC3)c-2n1,29.7
21,O=C(C1CCOCC1)N1C[C@H]2CCC[C@@]2(COc2ccccn2)C1,13.6
22,Cc1nc(CN(C)C2CCN(Cc3cnc(C)s3)C2)no1 (stereo not given),-29.8
23,N#Cc1cccnc1N1CCC(C2CCCCCN2C(N)=O)CC1 (stereo not given),-5.567
24,CN1CC(C(=O)NCCc2ccc(F)c(Br)c2)CC1=O (stereo not given),-50.6
25,Fc1ccc(-c2nc(CNC3CCc4ncnn4C3)co2)cc1 (stereo not given),23.7
26,Cc1nc2cc(F)cc(C(=O)N3CCN(CCO)CC3)c2nc1C,-24
27,CN1CCC(c2nnc3n2CCN(S(=O)(=O)c2ccccc2)C3)CC1,40.45

row,SMILES,INHIBITION [%]
1,Cn1nc(C(=O)N2CCCC2)c2c1CN(CC1CCOCC1)C2,21.6
2,COc1nn(C)c2c1CCCN(C(=O)c1cccc(C)n1)C2,31.2
3,CC(C)NC(=O)c1cc(-c2ccc(S(C)(=O)=O)cc2)nc2c1cnn2C,24.2
4,O=C1NC2(CCCN(C(=O)CCn3cccn3)C2)Oc2ccccc21 (stereo not given),10.385
5,CO[C@H]1CNC[C@@H]1NC(=O)c1cc(C)nc2ccc(C)cc12,-100
6,CCN(C)c1ncnc2c1CCN(S(=O)(=O)c1ccccc1)CC2,43.9
7,Cc1nc(NCC2CC2)nc2c1COCC21CCN(S(=O)(=O)C2CC2)C1 (stereo not given),66
8,OC1(CNCCSc2ccccn2)CCCNC1 (stereo not given),38.3
9,COc1ccc(NC(C)C(=O)N2CCN(c3ncccn3)CC2)cn1 (stereo not given),29.2
10,CN(C)C(=O)C1OC2(CCN(C(=O)N(C)C)CC2)c2ccccc21 (stereo not given),14.1
11,CCOC(CC)C(=O)NCCC(=O)N1CCN(c2ccccn2)CC1 (stereo not given),-36.3
12,COC1CCN(C(=O)Nc2ccccc2)CC(=O)N(C)c2ccccc21 (stereo not given),55.5
13,O=C(c1cnc(NCc2cccnc2)c(Cl)c1)N1CCCCC1,56.3
14,CCc1nc(CN2CCCC(N(C)Cc3cnc(C)cn3)C2)no1 (stereo not given),24.3
15,CN(CC(=O)N1CCCCC1Cn1cccn1)C1CC1 (stereo not given),-79.3
16,Cc1ccc(F)c(NS(=O)(=O)c2cc3c(c(C(=O)O)c2)OCCO3)c1,14.1
17,CCN(CC)S(=O)(=O)c1cccc(C(=O)N(C)Cc2ccsc2)c1,-61.4
18,Cc1ccsc1-c1nnc(C2CCN(Cc3ccc(F)cc3)CC2)o1,68.2
19,Cc1ccc(-c2nnc(CNC(=O)c3cccnc3)o2)cn1,30.4
20,COc1c(CNCC(O)COc2ccc3c(c2)OCO3)c(C)nn1C (stereo not given),21.5
21,CC[C@@H]1N(Cc2ccsc2)CCC[C@]12CCC(=O)N2C,23.2
22,Cc1nc(CSCCC(=O)Nc2cccc(N3CCNC3=O)c2)cs1,-24.6
23,CN1CCN(C(=O)N2CCC3(CCCN(C4CCOCC4)C3=O)C2)CC1 (stereo not given),-1.15
24,CCn1c(N)nc2cc(C(=O)NCCCc3ccccn3)cnc21,11.8
25,CN1CCN(C(=O)Cc2cccc(F)c2)Cc2cccnc21,-3.19
26,COC(=O)CCC(=O)NCc1cccnc1N1CCc2ccccc2C1,-13.1
27,Cc1ccc(C)c(-n2cc(CN3CCOCC3)c(-c3ccccc3)n2)c1,33.4

row,SMILES,INHIBITION [%]
1,Cc1nc2[nH]cnc(Nc3cc(C)n(C)n3)c-2n1,-6.42
2,O=C1N(Cc2cccc(F)c2F)CCCC1(O)CNC1CCCC1 (stereo not given),11.5
3,Cn1ccc(C(=O)N2CCN(c3ccccn3)CC2)cc1=O,36.1
4,O=C(c1c[nH]cn1)N1CCC(F)(F)C2(CCN(c3ccccn3)C2)C1 (stereo not given),34.6
5,O=C(NCCCc1ccco1)c1cnc(N2CCOCC2)nc1,-18.8
6,O=C(c1ccc2c(c1)COC2)N1CCCC(n2cncn2)C1 (stereo not given),0.411
7,O=C(NCCC(=O)N1CCCc2ccccc21)c1c(O)cc(F)cc1F,73.9
8,O=C(NCCC(=O)N1CCCc2ccccc21)c1c(F)cccc1F,-57.4
9,Cc1nn(C)c(N(C)C)c1CNCC(O)COc1ccccc1 (stereo not given),-56.9
10,CCN(Cc1ccc2c(c1)OCCO2)C(=O)NC(C)Cn1cccn1 (stereo not given),45.7
11,CO[C@@H]1CCN(S(=O)(=O)N(C)C)[C@@H]2CN(Cc3cccnc3)C[C@@H]21,36.2
12,Cc1cc(CNC(=O)CCN2CCN(c3ccccn3)CC2)c(C)o1,15.8
13,CN1CCN(C(=O)c2occc2CN2C(=O)Cc3ccccc32)CC1,37.9
14,COc1cc(C(=O)NCC2CC2)nc2c(C)cc(F)cc12,55.4
15,COCC1CN(CC2CC2)Cc2nn(CC3CC3)cc21 (stereo not given),56.7
16,O=c1[nH]c(-c2cccnc2)nc2c1CCN(S(=O)(=O)N1CCCC1)C2,23.6
17,O=C(O)CCc1cc2n(n1)CCCN(C(=O)c1cc3ccccc3s1)C2,67.9
18,COCCN1CCC(CN(Cc2ccncc2)C2CCC2)CC1,43.7
19,O=C1COc2cc(C(=O)N3CCCC(n4cccn4)C3)ccc2N1 (stereo not given),-24.2
20,O=C(CCn1ccc2ccccc21)N1CCC(Nc2cccnc2)CC1,-22.4
21,O=C(c1ccc[nH]1)N1CCn2cc(Cn3cncn3)nc2C1,10.8
22,O=C(C1NCCc2[nH]cnc21)N1CCC2(CC1)CNc1ccccc12 (stereo not given),-15.8
23,O=C(NCCNc1ccc(C(F)(F)F)cn1)c1ccoc1,22.8
24,CCC1CN(C)c2ccccc2CN1CCn1cncn1 (stereo not given),40.6
